Hits are enriched below; roughly 3.8% of the tested compounds scored in any of these assays.
Gli-Sufu block – Gli-Sufu pathway antagonism | Sufu-KO-LIGHT fibroblasts, Gli luciferase reporter luminescence | inhibition, % at 5 µM | hit rate 0.74% among 340,000;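 active means inhibition above about 55%, limit read from the data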;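 further: 0% = DMSO-treated cells and 100% = wells with medium but no cells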
Shn3 inh set2 – Schnurri-3 reporter inhibition in Clone20 osteoblasts. Clone20 osteoblast Shn3 3'UTR firefly luciferase, 24 h. inhibition, % at 12.5 µM. hit rate 0.52% among 360,000. AID 588674;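 active means mean inhibition of at least 75% with every replicate also reaching 75%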;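 further: 0% = median of neutral control wells and 100% = pilot-screen positive control compound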
Mdm2-MdmX inh – inhibitors of human Mdm2/MdmX interaction. O15151+Q00987. hit rate 3% among 330,000. SaOS-2 split-luciferase Mdm2/MdmX complementation, luminescence. inhibition, % at 8 µM;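 active means inhibition of at least 50% at 8 µM in the primary screen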
Target sequence (O15151 whole entry, looked up): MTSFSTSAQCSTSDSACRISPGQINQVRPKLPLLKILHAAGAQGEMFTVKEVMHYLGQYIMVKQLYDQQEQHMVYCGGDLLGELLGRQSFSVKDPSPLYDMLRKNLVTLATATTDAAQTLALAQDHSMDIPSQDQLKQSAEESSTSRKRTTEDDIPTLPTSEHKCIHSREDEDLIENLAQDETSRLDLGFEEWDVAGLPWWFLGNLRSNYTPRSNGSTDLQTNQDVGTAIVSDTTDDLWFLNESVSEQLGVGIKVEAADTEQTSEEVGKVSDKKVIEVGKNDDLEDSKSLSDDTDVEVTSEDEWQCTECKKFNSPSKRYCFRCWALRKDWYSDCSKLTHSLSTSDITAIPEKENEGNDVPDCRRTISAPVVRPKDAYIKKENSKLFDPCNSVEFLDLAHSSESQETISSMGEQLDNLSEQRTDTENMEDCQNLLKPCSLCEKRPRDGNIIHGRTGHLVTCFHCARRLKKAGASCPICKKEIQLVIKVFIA
Target sequence (Q00987 whole entry, looked up): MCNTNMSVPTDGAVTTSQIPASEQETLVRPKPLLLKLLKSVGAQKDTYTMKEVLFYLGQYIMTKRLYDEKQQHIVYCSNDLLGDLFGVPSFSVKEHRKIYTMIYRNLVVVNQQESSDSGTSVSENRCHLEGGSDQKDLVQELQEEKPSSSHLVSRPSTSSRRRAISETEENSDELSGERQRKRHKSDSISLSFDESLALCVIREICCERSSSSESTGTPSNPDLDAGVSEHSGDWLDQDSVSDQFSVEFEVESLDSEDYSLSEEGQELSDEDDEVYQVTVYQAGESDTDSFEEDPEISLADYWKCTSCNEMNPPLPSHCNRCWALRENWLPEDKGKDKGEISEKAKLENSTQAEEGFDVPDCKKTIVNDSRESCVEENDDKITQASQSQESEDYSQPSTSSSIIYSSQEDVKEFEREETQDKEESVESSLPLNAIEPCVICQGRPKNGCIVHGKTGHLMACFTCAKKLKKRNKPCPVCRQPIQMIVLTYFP
697 NFkB inh – lowers PMA/ionomycin-induced NF-kB signal in 697 B cells. hit rate 0.33% among 330,000. 697 B-cell NF-kB luciferase reporter, 16 h. inhibition, % at 4 µM; in the data active means inhibition above about 35%
Jurkat NFkB inh – lowers PMA/ionomycin-induced NF-kB signal in Jurkat cells. PMA/ionomycin-induced NF-kB luciferase reporter, luminescence. inhibition, % at 4 µM. hit rate 0.53% among 330,000; in the data active means inhibition above about 50%
Jurkat NFkB conf – lowers PMA/ionomycin-induced NF-kB signal in Jurkat cells. shares compounds with Jurkat NFkB inh. Jurkat NF-kB luciferase, 16 h. inhibition, % at 4 µM. hit rate 27% among 2,700. AID 435020;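 active means inhibition reaching about 45% at 4 µM in either replicate, limit read from the data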;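 further: plate controls were PMA/ionomycin stimulated DMSO wells for no effect and unstimulated DMSO wells for full effect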
* marks the source's active call; other numbers are inactive results; ? = inconclusive; . = not tested or not shown.

SMILES	Gli-Sufu block	Shn3 inh set2	Mdm2-MdmX inh	697 NFkB inh	Jurkat NFkB inh	Jurkat NFkB conf
O=C(Cc1ccccc1)Nc1cccc([N+](=O)[O-])c1	-5.9	-21.2	15.7	5.4	14.4	.
O=C(Cc1ccccc1)NCc1ccc(-n2cccc2)cc1	-16.1	9.2	46.4	-36.4	53.9*	13.8
O=C(COC(=O)COc1cccc(Br)c1)Nc1ccc(F)cc1F	-4.3	-12.6	16.5	12.2	1.0	.
CCc1ccc(-c2nnn(CCC#N)n2)cc1	-19.1	-19.2	8.9	-2.1	-19.1	.
Cc1ccc(C(C(=O)NC(C)(C)C)N(CC2CCCO2)C(=O)c2csnn2)cc1 (centres undefined)	10.8	-10.5	-7.6	5.2	3.2	.
CNc1ccc(/C=C(\C#N)c2ccccn2)cc1[N+](=O)[O-]	-40.7	-39.7	8.0	-59.1	-194.7	-50.5
O=C(NCc1ccccc1)C(=O)NCC1OCCCN1S(=O)(=O)c1cccs1 (centres undefined)	-8.6	8.5	-1.1	-3.7	8.6	.
COc1ccc(Cl)cc1Nc1cc(C)nc2ccccc12	12.2	1.0	23.7	-29.0	54.1*	22.6
CC(NCCC1(Cc2ccccc2Cl)CCOC(C)(C)C1)c1cccs1 (centres undefined)	8.2	28.6	9.2	-27.3	-5.5	.
O=C(c1cc(-c2ccncc2)nc2ccccc12)N1CCN(c2ccccn2)CC1	-8.2	17.8	37.4	-30.1	57.2*	7.8
Cc1cc(NC(=O)CSc2nc3c(c(=O)n2C)SCC3)no1	10.4	9.8	-0.5	-20.1	6.7	.
COc1ccc(CCNC(=O)CSc2nc(-c3ccco3)cc(C(F)(F)F)n2)cc1OC	2.1	8.2	-12.2	-9.9	-7.4	.
Cn1cnc(S(=O)(=O)N2CCCCC2c2cc(C(=O)Nc3ccccc3Cl)no2)c1 (centres undefined)	.	-55.2	.	.	.	.
CC(C)(C)c1cc(NCc2ccccn2)n2ncc(-c3ccc(Cl)cc3)c2n1	-7.5	19.4	45.2	-3.9	1.2	.
COc1cc(C(C)=NNC(=O)c2ccncc2)ccc1O	1.0	4.3	.	.	.	.
CC(=O)/C(N=Nc1nc2c([nH]1)c(=O)n(C)c(=O)n2C)=C(\C)O	6.5	-1.1	18.4	13.4	-0.8	.
O=[N+]([O-])c1ccc(N2CCN(c3cccc(Cl)c3)CC2)cn1	-1.6	-12.1	-3.2	9.8	52.5*	-12.0
CCc1ccc(CN2CCC(Oc3ccc(C(=O)N4CCCC4)cc3)CC2)cc1	22.5	27.7	5.2	-44.8	7.9	.
O=C(Nc1nc(-c2nc3ccccc3s2)cs1)C1CC1	-157.2	-83.3	-206.9	-187.0	-170.5	-110.6
Cc1ccc(C2(C(F)(F)F)NC(=O)N3CCCN=C3S2)cc1 (centres undefined)	-1.9	-1.5	12.5	1.7	51.6*	6.0
C[C@@H]1C[C@H]2[C@@H]3C[C@H](F)C4=CC(=O)C=C[C@]4(C)[C@@]3(Cl)[C@@H](O)C[C@]2(C)[C@H]1C(=O)COC(=O)C(C)(C)C	8.5	9.4	39.5	13.7	-1.9	.
COc1ccc(CNC(=O)c2cccc(NC(=O)CC3SC(N4CCCCC4)=NC3=O)c2)cc1 (centres undefined)	12.3	-0.3	10.5	12.7	8.6	.
Cc1cccc(OC(C)C(=O)NC2CCS(=O)(=O)C2)c1C (centres undefined)	48.0	0.0	12.9	5.6	-0.3	.
Fc1ccc(-c2nc3c4ccccc4ccn3c2CC2CCCCC2)cc1	.	10.0	.	.	.	.
CS(=O)(=O)c1ccc(Sc2nc3ccccc3[nH]2)c([N+](=O)[O-])c1	8.3	-1.2	7.1	21.5	3.0	.
SMILES	Gli-Sufu block	Shn3 inh set2	Mdm2-MdmX inh	697 NFkB inh	Jurkat NFkB inh	Jurkat NFkB conf
CC(C)(C)C(=O)CN1C(=O)NC(C)(Cc2ccc3c(c2)OCO3)C1=O (centres undefined)	-13.0	-20.9	6.1	-23.9	-1.7	.
COc1ccc(N(CC(=O)Nc2cc(Cl)ccc2OC)S(=O)(=O)c2c(C)noc2C)cc1	1.6	33.3	36.9	-22.9	69.4*	32.1
COc1ccccc1/C=N/NC(=O)c1ccc(NC(=O)c2cccc([N+](=O)[O-])c2)cc1	.	.	-5.9	11.0	-15.2	.
O=C(NCC(F)(F)F)c1ccc(S(=O)(=O)N2CCN(C(=O)C3CCCO3)CC2)cc1 (centres undefined)	-1.7	-11.5	-19.8	24.5	6.5	.
S=c1[nH]nc(CSCCOc2ccccc2)o1	8.2	-0.3	-1.8	-9.1	3.9	.
Cc1c(NC(=O)Nc2ccc(C#N)cc2)c(=O)n(-c2ccccc2)n1C	2.7	7.3	-11.7	14.4	15.6	.
COc1cc(OC)cc(C(=O)NCC(=O)N2CC=C(c3ccccc3)CC2)c1	-13.3	8.3	49.1	-43.8	69.9*	13.5
CC(C)NC(=O)C1CCN(S(=O)(=O)c2ccc(N3CCCC3=O)cc2)CC1	42.7	-4.6	22.8	-5.9	79.3*	9.2
COc1ccc2cc3cc(C(=O)N4CCCCC4C)oc3nc2c1 (centres undefined)	-97.2	-67.3	-130.1	-234.1	-156.5	-124.8
Cc1cc(N(C)C)ccc1N=Nc1ccc2ncccc2c1	-91.8	-46.5	-118.1	-182.8	-164.6	-104.6
O=C(CC(Nc1ccc(F)cc1)C(=O)O)c1ccccc1 (centres undefined)	-93.3	-87.6	-156.2	-232.7	-171.5	-10.4
O=C(CC1Oc2ccccc2NC1=O)NCc1ccccc1 (centres undefined)	7.1	-1.8	3.3	13.2	-3.2	.
Cc1ccc(Oc2ccc(OCC(=O)Nc3ccncc3)cc2)cc1	.	?	28.5	23.1	65.4*	77.4*
CC(=O)Nc1ccc(S(=O)(=O)NCCC(=O)NNC(=O)c2ccccc2O)cc1	-3.4	-10.0	-6.9	-18.3	-3.8	.
CCN1C(=O)C(O)(C2COC(C)(C)CC2=O)c2ccccc21 (centres undefined)	2.4	0.9	11.1	-4.7	7.7	.
CC1CCC2(CC1)NC(=O)N(CC(=O)Nc1cccc(C#N)c1)C2=O (centres undefined)	1.0	-0.6	-3.6	12.6	-7.9	.
C[C@]12CC[C@@H]3c4cc(O)c(O)cc4CC[C@H]3[C@@H]1CC[C@@H]2O	-3.9	22.5	29.9	-40.7	52.4*	40.1
Cc1ccc(Nc2nc(N/N=C/c3c[nH]c4ccccc34)nc(N3CCOCC3)n2)cc1	30.6	57.2	34.8	26.8	89.3*	-36.7
COc1ccc(C(=O)NCC(=O)OCC(=O)NCc2ccc3c(c2)OCO3)cc1	-0.1	8.8	12.6	-2.0	-5.4	.
CCn1c(=O)cc(OCC(=O)NCCCN2CCC(C)CC2)c2ccccc21	6.4	-7.2	40.4	31.7	-6.9	.
COc1ccccc1-c1csc(C(O)c2cccc(Cl)c2)n1 (centres undefined)	.	-11.6	.	.	.	.
COc1cccc(OCCn2cc(/C=N/NC(=O)c3ccncc3)c3ccccc32)c1	-8.4	31.7	-9.9	-22.8	1.4	.
COc1ccc(CCN(Cc2cc3ccc(C)cc3n3nnnc23)C(C)=O)cc1OC	5.5	7.5	-0.1	-2.9	-13.8	.
CCCSc1nc2c(c(=O)[nH]c(=O)n2C)n1Cc1ccc(C)cc1	14.2	16.7	36.3	0.3	12.8	.
COc1ccc2nc(SCC(=O)NC3CCCC3)c(C)cc2c1	36.2	-28.0	47.0	-25.7	50.1*	31.2
COc1ccccc1C(=O)Nc1ccnn1C1CCN(C2CCCCC2)CC1	.	-10.6	.	.	.	.
COCCNC(=O)C1Cc2c(-c3cccc(NC(C)=O)c3)ccnc2O1 (centres undefined)	.	-5.0	.	.	.	.
CCN1CCN(C(=O)c2ccc3c(Cl)c4c(nc3c2)CCCC4)CC1	-8.7	-4.2	25.0	-22.5	-13.4	.
C=CCOc1ccc2nc(NC(=O)OC)[nH]c2c1	-0.1	-19.0	26.3	-1.3	71.9*	31.4
COC(=O)Nc1nc2ccc(-c3n[nH]c(=O)c4ccccc34)cc2[nH]1	-7.9	0.7	12.4	-82.4	71.4*	8.7
